Results filed as inconclusive are left out. Activity calls are given as the source filed them. The call rests on the fitted dose curve; in most records, active means well fitted inhibition curve with a large enough effect; inconclusive means small, poorly fitted or top-dose-only effect; inactive means flat fitted curve, though single readings scatter. Where a SMILES comes first, the peptide text is derived from it. [ ]: non-standard residue; d: D form. pGlu = O=C1CC[C@@H](C(=O)O)N1; Thz = O=C(O)[C@@H]1CSCN1
Experiments:
Experiment in all cases: qHTS profiling for inhibitors of Plasmodium falciparum proliferation (AID 504749); further: nearly all actives have a fitted effect of over 60% in size
Details in all cases: P. falciparum in erythrocytes, SYBR Green DNA, 72 h; series mostly up to 28.7 µM
CP262 = tested on: CP262
How it was run: (§1)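 Fluorescence of SYBR Green-bound parasite DNA, read at 485/535 nm, served as the growth measure. Infected erythrocytes were cultured with compound 72 h; artemisinin (0.29 uM) and DMSO wells defined the normalization range.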

CP265 = tested on: CP265
How it was run: as §1

CP266 = tested on: CP266
How it was run: as §1

CP268 = tested on: CP268
How it was run: as §1

CP269 = tested on: CP269
How it was run: as §1

CP286 = tested on: CP286
How it was run: as §1

CP291 = tested on: CP291
How it was run: as §1

CP297 = tested on: CP297
How it was run: as §1

CP305 = tested on: CP305
How it was run: as §1

CP315 = tested on: CP315
How it was run: as §1

Measured: Potency

Clc1ccccc1-c1nc(-c2ccncc2)no1
inactive: all assays above

COc1cc2c3cc1Oc1cc(ccc1O)C[C@@H]1c4c(cc(OC)c(O)c4Oc4ccc(cc4)C[C@@H]3N(C)CC2)CC[N+]1(C)C
inactive: all assays above

C=C(Nc1ccc(OCC)cc1)Nc1ccc(OCC)cc1
inactive: all assays above

CCCCCCCCCCCCCCCCCC(=O)O
inactive: all assays above

c1ccc2sc(SN3CCOCC3)nc2c1
inactive: all assays above

CC1(C)S[C@@H]2[C@H](NC(=O)[C@H](NC(=O)N3CCN(S(C)(=O)=O)C3=O)c3ccccc3)C(=O)N2[C@H]1C(=O)O
inactive: all assays above

Cc1ccc(O)c(-n2nc3ccccc3n2)c1
inactive: all assays above

C=CC(N)CCC(=O)O (stereo not given)
inactive: all assays above

O=C(O)[C@H](O)[C@@H](O)[C@H](O)[C@H](O)CO
inactive: all assays above

Nc1cc(-c2ccncc2)c[nH]c1=O
inactive: all assays above

CCCSc1ccc2nc(NC(=O)OC)[nH]c2c1
inactive: all assays above

CC1OC1P(=O)(O)O (stereo not given)
inactive: all assays above

CN1[C@@H]2CC[C@H]1CC(OC(=O)C(CO)c1ccccc1)C2 (stereo not given in full)
inactive: all assays above

Cc1[nH]cnc1CN1CCc2c(c3ccccc3n2C)C1=O
inactive: all assays above

COc1ccc(/C=C/C(=O)Nc2ccccc2C(=O)O)cc1OC
inactive: all assays above

CCOC(=O)c1ccccc1O
inactive: all assays above

O=C(OCc1ccccc1)c1ccccc1
inactive: all assays above

CC1(C)C[C@@H]1C(=O)N/C(=C\CCCCSC[C@H](N)C(=O)O)C(=O)O
inactive: all assays above

O=C(O)/C=C/C(O)c1ccc(Cl)cc1 (stereo not given)
inactive: all assays above

Nc1ccc(C(=O)O)c(O)c1
inactive: all assays above

CCC1C(=O)OCC1Cc1cncn1C (stereo not given)
inactive: all assays above

Cc1cc(O)c2ccccc2c1O
inactive: all assays above

CCCCC[C@H](O)/C=C/[C@@H]1[C@@H](C/C=C\CCCC(=O)O)[C@@H](O)C[C@H]1O
inactive: all assays above

C#C[C@]1(O)CC[C@H]2[C@@H]3CCc4cc(O)ccc4[C@H]3CC[C@@]21C
inactive: all assays above

CCCCCCOc1ccccc1C(N)=O
inactive: all assays above

Cc1ccccc1CNc1ncnc2c1ncn2C1OC(CO)C(O)C1O (stereo not given)
inactive: all assays above

O=C1CC[C@@H](C(=O)N2CSC[C@H]2C(=O)O)N1 ([pGlu]-[Thz]-OH)
inactive: all assays above

COc1cc(/C=C/C(=O)N2CCN(CC(=O)N3CCCC3)CC2)cc(OC)c1OC
inactive: all assays above

O=C(O)[C@H](CC(=O)N1C[C@H]2CCCC[C@H]2C1)Cc1ccccc1
inactive: all assays above

CCCOC(=O)c1ccc(O)cc1
inactive: all assays above

— PubChem BioAssay (NCATS)
